# Screening results: PubChem, National Center for Advancing Translational Sciences (NCATS)
# Only some compounds are listed: those with a hit (about 19% of all), similar ones and a draw of the others.
# TDP1 cell CPT = DT40-hTDP1 cell growth loss with CPT | AID 686979 | Potency, µM (top dose mostly 46.2 µM), for the others: top-dose activity change, negative = growth inhibition, most hits filed as inhibitors | 420,000 compounds, 12% hits | chicken DT40 Tdp1-/-;hTDP1 cells + 20 nM CPT, ATP luminescence, 48 h; note: potency is the fitted concentration of half-maximal effect; nearly all actives have a fitted effect of over 55% in size
#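 Chicken DT40 Tdp1-/- cells complemented with human TDP1, 400 cells/well, exposed to compounds plus 20 nM camptothecin for at least 48 h at 37 C; viability read as ATP content by CellTiter-Glo luminescence.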
# HT1080 IDH1KD tx = HT-1080 IDH1 knockdown cell toxicity (counter line). HT-1080 IDH1 knockdown viability, ATP luminescence, 48 h. 360,000 compounds, 2% hits. AID 686971. Potency, µM (titrated, usually from 46.1 µM), for the others: at the highest dose activity, negative = toxicity, most hits filed as cytotoxic;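 note: potency is the fitted concentration of half-maximal effect; 0% = DMSO wells and -100% = cell-free medium wells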
#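 Cytotoxicity counter-line: IDH1KD HT-1080, 48 h, CellTiter-Glo. Curves classed by r2, magnitude and activity.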
# HT1080-NT tox = kills 2HG-producing HT-1080-NT fibrosarcoma cells; HT-1080-NT fibrosarcoma viability, CellTiter-Glo ATP luminescence, 48 h; Potency, µM (highest dose often 46.1 µM), for inactives: at the highest dose activity, negative = less viability, most hits filed as cytotoxic; 360,000 compounds, 1.6% hits; AID 686970;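 note: NT is the 2HG producing partner of a matched IDH1 knockdown line; potency is the fitted concentration of half-maximal effect; 0% = DMSO-treated cells and -100% = media-only wells without cells; nearly all actives have a fitted effect of over 55% in size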
#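 A 48-hour cytotoxicity screen used HT-1080-NT cells plated 2 hours before compound delivery. ATP-based CellTiter-Glo luminescence measured viability, normalized to DMSO and no-cell controls.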
# IL-1B inflam inh = inhibitors of inflammasome signaling (IL-1 beta secretion); THP-1 LPS/ATP IL-1B secretion, AlphaLISA, 16 h; stronger effect = lower value; activity change, % at 57.5 µM; 360,000 compounds, 4.7% hits; AID 743279; in the data active = activity change below about -50%; inconclusive = mostly about -30% to -49%
#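 Secreted IL-1B measured by AlphaLISA bead assay after 16 h compound exposure of THP-1 cells; compounds (final up to 57.5 uM) added 1 h before LPS (250 ng/mL) and ATP (1.25 mM) stimulation; lower signal means less secretion.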
# TDP1 cell noCPT = qHTS for Inhibitors of human tyrosyl-DNA phosphodiesterase 1 (TDP1): qHTS in cells in absence of CPT; DT40 Tdp1-/- hTDP1 cells, no CPT, ATP luminescence, 48 h; Potency, µM (titrated, usually from 46.2 µM), inactives show top-dose activity change, negative = growth inhibition, most hits filed as inhibitors; 420,000 compounds, 15% hits; note: potency is the fitted concentration of half-maximal effect; nearly all actives have a fitted effect of over 55% in size
#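 Readout: luminescence from CellTiter-Glo after 30 min in the dark at RT. Cells: DT40 Tdp1-/- with stable hTDP1, 400/well. Exposure: compounds alone, ≥48 hr, 37 °C.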
# * marks the source's active call; other numbers are inactive results; ? = inconclusive; · = not tested or not shown; [ ] = another dose, or the depositor's remark. Unless noted, calls come from the whole dose curve; as a rule, active = well fitted curve in the direction sought with a large enough effect; inconclusive = small, poorly fitted or top-dose-only effect, or another doubt; inactive = no such curve, though single readings can be large; an effect the other way counts as inactive or inconclusive. Unless noted, % is set by controls: 0 for no effect and ±100 for the full control effect.
SMILES,TDP1 cell CPT,HT1080 IDH1KD tx,HT1080-NT tox,IL-1B inflam inh,TDP1 cell noCPT
O=C(Cn1ncc(Cl)c(Cl)c1=O)c1ccc2c(c1)OCCO2,16µM*,?,?,-99*,23µM*
Cc1ccc(C)c(OCCC(=O)OCC(=O)N2CCN(S(=O)(=O)c3ccc(Cl)cc3)CC2)c1,?,-3%,-2%,-15,?
C[C@@H]1C[C@@H](CC(=O)NCC2Cc3cccc(-c4ccncc4)c3O2)NC(=S)N1 (some centres not stated),-24%,·,·,·,-19%
CC(C)C(c1nnnn1Cc1ccc(F)cc1)N1CCN(Cc2ccc3c(c2)OCO3)CC1 (configuration not stated),?,-16%,-24%,?,?
COc1cc2[nH]c3c(=O)n4c(nc3c2cc1OC)SCCC4,?,7.3µM*,7.3µM*,-61*,?
Cc1cn([C@H]2C[C@H](O)[C@@H](CCC(=O)NC(c3ccccc3)c3ccccc3)O2)c(=O)[nH]c1=O,7%,4%,10%,0,1%
O=C1CCCCc2sc(Br)c([N+](=O)[O-])c2N1,12µM*,?,?,-105*,12µM*
Cc1ccc2c(c1)C(c1ccc(F)cc1)N(C(=O)c1ccc(S(=O)(=O)N3CCCCC3)cc1)CC(=O)N2 (configuration not stated),18µM*,·,·,·,?
CCOc1ccc(OCC)c(NC(=O)CN(C)S(=O)(=O)c2ccc3nc(C)sc3c2)c1,?,3%,7%,-50*,?
Cc1ccc(S(=O)(=O)c2nc(/C=C/c3ccccc3)oc2N2CCC(C(N)=O)CC2)cc1,?,14%,13%,-15,?
COc1ccccc1S(=O)(=O)N[C@@H]1CC[C@@H](CCn2cc(C3CC3)nn2)O[C@@H]1CO,3%,13%,23%,21,8%
Cc1ccc(-c2nnc(Nc3cccc(O)c3)c3ccccc23)cc1S(=O)(=O)N1CCOCC1,?,·,·,·,12µM*
CCN(CC)C(=O)COc1coc(CN2CCN(c3ccccc3F)CC2)cc1=O,-8%,2%,0%,16,-4%
COc1ccccc1OC(C)C(=O)Nc1nc(-c2ccc(S(=O)(=O)N3CCOCC3)cc2)cs1 (configuration not stated),?,-2%,2%,0,?
COc1ccc(COc2cc(-c3cccc(OC)c3)nc3ccc(NC(=O)c4ccc(OC)cc4)cc23)cc1,2.6µM*,4.6µM*,5.2µM*,80,3.3µM*
CCOC(=O)Cc1ccc(NC(=O)N2CC(CC)Oc3ccccc32)cc1 (configuration not stated),16µM*,·,·,·,?
COc1cc(-c2noc(C)c2C(=O)NCCO)cc(OC)c1OC,1%,8%,-2%,-2,-6%
Cc1oc2c(c1C(=O)N1CCC(C)CC1)C(=O)c1ccccc1C2=O,7.3µM*,23µM*,21µM*,152,12µM*
COc1ccccc1Cc1c(-c2ccc(Cl)cc2)nc2c(Cl)cc(C(F)(F)F)cn12,-12%,5%,20%,0,-10%
COc1cccc(Nc2ncc3nc(-c4cccs4)c(=O)n(CCC#N)c3n2)c1,2%,·,·,·,-1%
Cc1ccccc1C(=O)NCC(=O)OCCOc1ccc(C(C)C)c(C)c1,-18%,-2%,-7%,13,-4%
CNC(=O)/C(C#N)=C/c1c(N2CCN(c3cccc(Cl)c3)CC2)nc2c(C)cccn2c1=O,?,0%,15%,-66*,12µM*
CCN1CCN(CC(=O)n2c3c(c4ccccc42)CC(C)CC3)CC1 (configuration not stated),?,0%[9.24 µM],?,-12,18µM*
CCCCCCCCC#CCC#CCC#CCCCC(=O)O,5%[4.12 µM],·,·,·,-8%[4.12 µM]
Cc1cccc(OCC(=O)Nc2ccccc2OCc2cc(=O)n3cc(C)ccc3n2)c1,13µM*,·,·,·,?
SMILES,TDP1 cell CPT,HT1080 IDH1KD tx,HT1080-NT tox,IL-1B inflam inh,TDP1 cell noCPT
CCNC(=O)c1cc2c(c(-c3cccc(-c4cccc(C(=O)N(C)C)c4)c3)n1)[C@H](CCO)N(S(=O)C(C)(C)C)C2 (some centres not stated),-5%,3%,1%,0,?
COc1ccc(-c2nc3ccccc3c(=O)n2CCOc2ccccc2C)cc1,?,10%,-6%,28,18µM*
N#C/C(=C\c1ccc(OCc2ccc(Cl)cc2Cl)cc1)c1nc2ccccc2[nH]1,16µM*,·,·,·,21µM*
CCOc1c(Cl)cc(C(=O)Nc2cccc(C(=O)O)c2)cc1Cl,-18%,12%,14%,24,2%
Cc1ccc(NC(=O)Cn2ccn(Cc3ccc(Cl)cc3)c(=O)c2=O)cc1C,-11%,·,·,·,5%
Cc1ccc(-n2c(SCC(N)=O)nc3c(oc4ccccc43)c2=O)cc1,?,-13%,-20%,47,18µM*
CCc1ccccc1OCC(=O)Nc1cccc(S(=O)(=O)NC2=NCCCCC2)c1,18µM*,-30%,-21%,?,?
Cc1ccc(NC(=O)CNC(=O)C2CCCCC2)nc1,-10%,7%,8%,2,3%
COc1ccc(-c2nc3sc(CCNC(=O)c4ccc(Br)o4)c(C)n3n2)cc1,16µM*,·,·,·,16µM*
Cc1ccc(S(=O)(=O)N2CCCCC2)cc1NCC(=O)Nc1ccc(Br)cc1F,4.6µM*,?,?,?,3.7µM*
Cc1ccc(C(=O)NC(C)(COc2nonc2C)COc2nonc2C)cc1,-30%,-22%,7%,-4,?
COc1ccccc1OCC(=O)N/N=C/C=C/c1ccc([N+](=O)[O-])o1,6.5µM*,?,-6%,-100*,7.3µM*
O=C1c2cccc(OCC(=O)N3N=C(c4cccs4)CC3c3ccc(F)cc3)c2CCN1Cc1cccnc1 (configuration not stated),9.2µM*,-30%,-22%,-6,10µM*
COCCn1nnnc1C(c1ccc(OC)cc1)N1CCC(C)CC1 (configuration not stated),?,5%,-4%,-4,-25%
O=C(N/N=C/c1ccoc1)c1cccc(OC(F)(F)C(F)F)c1,-12%,1%,-4%,-3,-24%
CN(C)c1ccc(N=C/C=C2\N(C)c3ccccc3C2(C)C)cc1,5.2µM*,?,?,-89*,4.1µM*
COc1ccc(NC(=O)CN(C)C(=O)c2cccc(S(=O)(=O)N3CCCc4ccccc43)c2)cc1,10µM*,-9%,-1%,9,-22%
CCN(CC)C(=O)c1sc(NC(=O)C(Sc2ccccc2)c2ccccc2)c(C(=O)OC(C)C)c1C (configuration not stated),?,-12%,-9%,-18,16µM*
Cc1cc(C)cc(SCc2noc(C(=O)NCc3ccccc3)c2C(=O)NCc2ccccc2)c1,?,-1%,1%,25,?
COc1ccc(CNC(=O)COC(=O)c2cccn2C)cc1,16%,-5%,-1%,8,13%
CCN(C(=O)c1ccc2c(SCC(=O)O)c3c(nc2c1)CCC3)c1cc(Cl)ccc1OC,-3%,0%,8%,4,-13%
COc1ccc(NC(=O)C2CCN(S(=O)(=O)c3ccc4c(c3)CC(C)N4C(C)=O)CC2)cc1OC (configuration not stated),?,13%,2%,8,?
